Several values for one entry are separate records, joined by “and”; a condition that tells them apart may be missing. Equal entries are not always repeated. Values without a mark were called inactive. Inconclusive results are not listed. Activity calls are given as the source filed them. Calls follow the shape of the dose curve; as a rule, active = well fitted curve in the direction sought with a large enough effect; inconclusive = small, poorly fitted or top-dose-only effect, or another doubt; inactive = no such curve, though single readings can be large or run the other way.
Target: Hexokinase-4 (Homo sapiens) + Glucokinase regulatory protein (Homo sapiens) (UniProt P35557+Q14397)
Sequence (P35557 whole entry, looked up): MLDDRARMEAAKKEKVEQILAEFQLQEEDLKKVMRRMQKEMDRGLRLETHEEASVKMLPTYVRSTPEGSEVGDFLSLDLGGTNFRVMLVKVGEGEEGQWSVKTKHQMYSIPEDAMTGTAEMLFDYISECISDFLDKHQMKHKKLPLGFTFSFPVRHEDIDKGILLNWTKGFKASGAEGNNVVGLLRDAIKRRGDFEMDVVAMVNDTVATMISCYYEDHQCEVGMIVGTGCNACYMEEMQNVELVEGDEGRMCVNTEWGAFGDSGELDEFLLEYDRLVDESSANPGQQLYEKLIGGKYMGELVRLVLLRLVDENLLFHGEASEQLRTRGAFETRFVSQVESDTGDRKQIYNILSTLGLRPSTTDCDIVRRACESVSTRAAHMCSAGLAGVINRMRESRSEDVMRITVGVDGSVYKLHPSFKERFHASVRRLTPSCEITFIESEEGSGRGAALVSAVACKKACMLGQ
Sequence (Q14397 whole entry, looked up): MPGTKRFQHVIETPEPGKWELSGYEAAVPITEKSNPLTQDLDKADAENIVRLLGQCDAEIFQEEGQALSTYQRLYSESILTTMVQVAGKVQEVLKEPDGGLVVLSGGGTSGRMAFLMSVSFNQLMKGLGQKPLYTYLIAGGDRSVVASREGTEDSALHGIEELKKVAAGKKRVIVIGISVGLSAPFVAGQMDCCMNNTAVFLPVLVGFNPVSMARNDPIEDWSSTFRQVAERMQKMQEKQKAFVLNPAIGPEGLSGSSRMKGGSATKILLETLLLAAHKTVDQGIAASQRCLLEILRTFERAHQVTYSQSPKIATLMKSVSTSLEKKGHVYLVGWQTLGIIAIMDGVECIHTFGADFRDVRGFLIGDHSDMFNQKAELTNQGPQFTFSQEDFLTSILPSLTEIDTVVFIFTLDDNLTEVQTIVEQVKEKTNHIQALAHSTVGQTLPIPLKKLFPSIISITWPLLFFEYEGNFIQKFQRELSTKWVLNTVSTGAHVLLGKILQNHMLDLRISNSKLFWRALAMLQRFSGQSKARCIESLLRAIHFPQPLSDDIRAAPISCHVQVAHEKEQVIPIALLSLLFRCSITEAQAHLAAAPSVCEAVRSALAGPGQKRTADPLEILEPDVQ
Experiment: qHTS assay for inhibitors of recombinant human GCK-GKRP interaction: HTRF assay (AID 743207);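 also: 0% = DMSO with GCK present and -100% = DMSO wells lacking GCK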
Conditions: recombinant GCK-GKRP HTRF binding, 60 min; series mostly up to 57.5 µM; activity change, negative = inhibition: at the top concentration
Procedure, shortened: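 HTRF read-out (ex 320 nm; 615/665 nm emission) after 60 min RT equilibration of 5 nM GST-GCK, 5 nM FLAG-GKRP, 2 uM S6P, compound and anti-FLAG/anti-GST detection antibodies; signal normalized between DMSO wells with and without GCK.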

| SMILES | activity change, negative = inhibition [%] |
| --- | --- |
| CCCCC/C=C\C/C=C\C/C=C\C/C=C\CCCC(=O)NCC(=O)O | -2.27 |
| CCC1(c2ccc(N)cc2)CCC(=O)NC1=O (stereo unspecified) | -7.09 |
| COc1ccc2c(c1OC)C(=O)O[C@H]2[C@@H]1c2cc3c(cc2CCN1C)OCO3 | -7.51 |

Test system: not listed separately
Experiment: qHTS Assay for Identifying Gametocytocidal Compounds (AID 743244); also: potency is read from the fitted curve at half-maximal effect;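 as to max response: % is scaled to controls: 0 for no effect and ±100 for the full control effect; actives lower the fluorescent signal which means gametocytes are killed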
Conditions: P. falciparum 3D7 stage III-V gametocytes, alamarBlue, 72 h; max response: hits give low values
Procedure, shortened: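 Using 20,000 stage III–V 3D7 gametocytes per well, compounds were incubated 72 h under 37 °C/5% CO2. Viability was then assessed by 24 h alamarBlue reduction, measured fluorometrically at 525/598 nm.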

| SMILES | Potency | max response |
| --- | --- | --- |
| CCN(CC)C(=O)[C@@H]1C=C2c3cccc4[nH]cc(c34)C[C@H]2N(C)C1 | 63.1 µM (active) | – |
| CN1C(=O)NC(=O)C(C)(C2=CCCCC2)C1=O (stereo unspecified) | – | 8.57% and 23.3% |
| O=C1OC(c2ccc(O)c(S(=O)(=O)O)c2)(c2ccc(O)c(S(=O)(=O)O)c2)c2c(Br)c(Br)c(Br)c(Br)c21 | – | 21% |
| CCC1(CC)C(=O)C=CNC1=O | – | -13.9% |
| CCCCC/C=C\C/C=C\C/C=C\C/C=C\CCCC(=O)NCC(=O)O | – | -2.03% and 7.82% |
| Clc1ccc(C(c2ccc(Cl)cc2)C(Cl)(Cl)Cl)cc1 | – | 0.742% |
| CCC(C)(C)c1ccc(O)cc1 | – | 15.1% |
| COC(=O)[C@@H](N)CCCN/C(N)=N/[N+](=O)[O-] | – | -0.272% |
| NNc1ccccc1 | – | -4.92% |
| CCC1(c2ccc(N)cc2)CCC(=O)NC1=O (stereo unspecified) | – | 3.2% and 30.1% |
| C#C[C@]1(O)CC[C@H]2[C@@H]3CCC4=CC(=O)CC[C@]4(C)[C@H]3CC[C@@]21C | – | 15.4% and 2.46% |
| COP(=S)(OC)Oc1ccc(S(=O)(=O)N(C)C)cc1 | – | 17.5% |
| CNC(C)(C)Cc1ccccc1 | – | 20.1% |
